Records with an inconclusive call do not appear. Some structures have more than one record in an assay (separate samples or runs), and their calls can disagree. Calls of active or inactive are those of the source. The calls were made as follows, unless noted: active = hit-call score of the fitted dose curve at least 0.9, where 1 is the maximum; inactive = score below 0.9.
What was measured:
[1] = read-out: Interleukin-8 (IL8), CXCL8 (gene 3576); experiment: BSK_3C_IL8: BioMAP Diversity Plus: 3C Assay for Interleukin-8 (IL8) Biomarker Activity (AID 2283020); settings: primary human endothelial cells (HUVEC); actives raise or lower the signal
How it was run: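 Human vascular endothelial cells (umbilical vein) in the 3C system; IL-8 level detected by ELISA at 24 h post-dose, with DMSO as baseline.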

[2] = read-out: Monokine induced gamma interferon (MIG), CXCL9 (gene 4283); experiment: BSK_3C_MIG: BioMAP Diversity Plus: 3C Assay for Monokine induced gamma interferon (MIG) Biomarker Activity (AID 2283021); settings: primary human endothelial cells (HUVEC); actives raise or lower the signal;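 as to AC50: MIG protein level measured by immunoassay in the treated endothelial cultures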
How it was run: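 After 24 h of treatment, human umbilical vein endothelial cultures (3C system) had their MIG biomarker level determined by ELISA, with DMSO serving as negative control.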

[3] = target: human Vitamin D Receptor (VDR), VDR (gene 7421) (UniProt P11473); experiment: ATG_VDR_TRANS: Attagene TRANS-FACTORIAL HepG2 Assay for human Vitamin D Receptor (VDR) (AID 2283022; active = hit-call score of the fitted dose curve at least 0.9, where 1 is the maximum)
Sequence of human Vitamin D Receptor (VDR), VDR (gene 7421) (P11473 whole entry, looked up, the tested form may be a part): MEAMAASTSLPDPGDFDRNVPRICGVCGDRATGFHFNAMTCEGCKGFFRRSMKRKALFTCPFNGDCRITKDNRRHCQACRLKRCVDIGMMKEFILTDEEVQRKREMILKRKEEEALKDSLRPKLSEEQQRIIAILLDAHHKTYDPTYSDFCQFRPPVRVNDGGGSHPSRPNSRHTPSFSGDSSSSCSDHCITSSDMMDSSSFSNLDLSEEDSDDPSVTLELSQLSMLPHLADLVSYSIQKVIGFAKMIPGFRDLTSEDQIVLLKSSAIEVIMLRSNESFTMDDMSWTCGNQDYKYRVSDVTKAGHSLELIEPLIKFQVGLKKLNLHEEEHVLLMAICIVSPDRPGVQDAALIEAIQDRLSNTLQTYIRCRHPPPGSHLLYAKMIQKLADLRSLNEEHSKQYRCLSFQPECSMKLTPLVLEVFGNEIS
How it was run: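 HepG2 cells were transiently transfected with GAL4-UAS reporter units and a chimeric VDR-Gal4 construct, then dosed for 24 hours. Reporter mRNA was quantified by RT-PCR, fluorescent labeling, HpaI digestion and capillary electrophoresis; gain of signal analysed vs DMSO.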

[4] = BSK_3C_SRB: Viability Assessment in the BioMAP Diversity Plus: 3C Assay (AID 2283023); settings: primary human endothelial cells (HUVEC);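 also: fitted both ways against DMSO so a hit may be signal rise or drop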
How it was run: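 Human umbilical vein endothelial cells in the 3C system, treated 24 h. Total protein measured by 0.1% sulforhodamine B staining after 10% TCA fixation, read at 560 nm; bidirectional fit versus DMSO.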

[5] = read-out: Matrix Metallopeptidase 1 (MMP1), MMP1 (gene 4312); experiment: BSK_BE3C_MMP1: BioMAP Diversity Plus: BE3C Assay for Matrix Metallopeptidase 1 (MMP1) Biomarker Activity (AID 2283024); settings: primary human bronchial epithelial cells; actives raise or lower the signal
How it was run: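 Dose cells, wait 24 h, run MMP1 ELISA; cells are human bronchial epithelial primaries. Both increases and decreases relative to DMSO counted.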

[6] = BSK_3C_Vis: BioMAP Diversity Plus: 3C Assay for Morphology Visualization (AID 2283025); settings: primary human endothelial cells (HUVEC);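 also: fitted both ways so gain or loss versus DMSO counts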;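 as to AC50: light microscopy image of cell morphology used as background control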
How it was run: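 Endothelial cells from human umbilical vein were treated with test chemicals for 24 h and inspected by light microscopy for changes in cell conformation.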

[7] = read-out: Pselectin, SELP (gene 6403); experiment: BSK_4H_Pselectin: BioMAP Diversity Plus: 4H Assay for Pselectin Biomarker Activity (AID 2283026); settings: primary human endothelial cells (HUVEC); actives raise or lower the signal
How it was run: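 Human vascular endothelium from umbilical vein; P-selectin measured by ELISA at 24 h post-dose, with cytotoxicity checked by sulforhodamine B total-protein staining in parallel cultures (0.1% SRB after 10% TCA fixation, read at 560 nm).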

[8] = BSK_4H_SRB: Viability Assessment in the BioMAP Diversity Plus: 4H Assay (AID 2283027); settings: primary human endothelial cells (HUVEC);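 also: cells exposed to compound for 24 h before staining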;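 as to AC50: curves fitted both ways versus DMSO so AC50 may be loss or gain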
How it was run: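 Human umbilical vein endothelial cells, 24 h after chemical dosing; total protein measured by 0.1% sulforhodamine B staining after 10% TCA fixation, read at 560 nm. Bidirectional fitting against DMSO.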

[9] = BSK_BE3C_SRB: Viability Assessment in the BioMAP Diversity Plus: BE3C Assay (AID 2283028); settings: primary human bronchial epithelial cells
How it was run: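 Human bronchial epithelial primary cells in confluent culture, 24 h after chemical dosing; total protein by 0.1% SRB staining after 10% TCA fixation, read at 560 nm. Bidirectional fitting versus DMSO baseline.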

[10] = read-out: Thrombomodulin, THBD (gene 7056); experiment: BSK_3C_Thrombomodulin: BioMAP Diversity Plus: 3C Assay for Thrombomodulin Biomarker Activity (AID 2283029); settings: primary human endothelial cells (HUVEC); actives raise or lower the signal
How it was run: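 Thrombomodulin ELISA, human primary HUVEC, 24 h post-dose; data fitted in both directions relative to DMSO.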

[11] = read-out: Urokinase-type plasminogen activator receptor (uPAR), PLAUR (gene 5329); experiment: BSK_4H_uPAR: BioMAP Diversity Plus: 4H Assay for Urokinase-type plasminogen activator receptor (uPAR) Biomarker Activity (AID 2283030); settings: primary human endothelial cells (HUVEC); actives raise or lower the signal
How it was run: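 Human umbilical vein endothelial cells in the 4H system, 24 h after chemical dosing. Cell-surface uPAR measured by ELISA, fitted in both directions versus DMSO; cytotoxicity checked by SRB total protein in parallel cultures.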

[12] = read-out: Human Leukocyte Antigen - DR isotype (HLADR), HLA-DRA (gene 3122); experiment: BSK_BE3C_HLADR: BioMAP Diversity Plus: BE3C Assay for Human Leukocyte Antigen - DR isotype (HLADR) Biomarker Activity (AID 2283032); settings: primary human bronchial epithelial cells; actives raise or lower the signal
How it was run: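 Signal came from an ELISA for HLA-DR in human bronchial epithelial primary cells harvested 24 h after treatment; gain- and loss-of-signal fitting used DMSO controls as reference.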

[13] = read-out: Vascular cell adhesion molecule 1 (VCAM1), VCAM1 (gene 7412); experiment: BSK_4H_VCAM1: BioMAP Diversity Plus: 4H Assay for Vascular cell adhesion molecule 1 (VCAM1) Biomarker Activity (AID 2283033); settings: primary human endothelial cells (HUVEC); actives raise or lower the signal;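 also: cell-surface VCAM-1 protein measured by ELISA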
How it was run: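 Endpoint derived from bidirectional fitting against DMSO controls of VCAM-1 ELISA signal in umbilical vein endothelial cells sampled at 24 h following treatment.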

[14] = read-out: Interferon-gamma inducible Protein 10 (IP10), CXCL10 (gene 3627); experiment: BSK_BE3C_IP10: BioMAP Diversity Plus: BE3C Assay for Interferon-gamma inducible Protein 10 (IP10) Biomarker Activity (AID 2283034); settings: primary human bronchial epithelial cells; actives raise or lower the signal
How it was run: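 Using primary human bronchial epithelial cultures, the assay captures IP-10 by ELISA one day (24 h) after exposure. Parallel SRB staining of total protein flags overt cytotoxicity. Fits run bidirectionally relative to DMSO.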

[15] = read-out: Plasminogen activator inhibitor-1 (PAI1), SERPINE1 (gene 5054); experiment: BSK_BE3C_PAI1: BioMAP Diversity Plus: BE3C Assay for Plasminogen activator inhibitor-1 (PAI1) Biomarker Activity (AID 2283037); settings: primary human bronchial epithelial cells; actives raise or lower the signal
How it was run: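 PAI-1 biomarker levels in treated human bronchial epithelial cells are determined by ELISA at 24 h. Both increases and decreases relative to DMSO are fitted.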

[16] = read-out: urokinase plasminogen activator (uPA), PLAU (gene 5328); experiment: BSK_BE3C_uPA: BioMAP Diversity Plus: BE3C Assay for urokinase plasminogen activator (uPA) Biomarker Activity (AID 2283038); settings: primary human bronchial epithelial cells; actives raise or lower the signal;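 also: uPA protein level quantified by ELISA in cell cultures; uPA read one day after compound addition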
How it was run: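 Primary human bronchial epithelial cells, uPA measured by ELISA 24 h after dosing. Bidirectional change relative to DMSO; cytotoxicity checked in parallel cultures by sulforhodamine B total-protein staining.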

[17] = read-out: Urokinase-type plasminogen activator receptor (uPAR), PLAUR (gene 5329); experiment: BSK_BE3C_uPAR: BioMAP Diversity Plus: BE3C Assay for Urokinase-type plasminogen activator receptor (uPAR) Biomarker Activity (AID 2283039); settings: primary human bronchial epithelial cells; actives raise or lower the signal;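 also: cells exposed to compound for one day before measurement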
How it was run: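 A uPAR ELISA serves as the readout, taken 24 h after treating primary human bronchial epithelial cells. Responses in either direction are fitted against DMSO, which defines baseline activity.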

[18] = read-out: Interleukin-6 (IL6), IL6 (gene 3569); experiment: BSK_CASM3C_IL6: BioMAP Diversity Plus: CASM3C Assay for Interleukin-6 (IL6) Biomarker Activity for (AID 2283040); settings: primary human coronary artery smooth muscle cells; actives raise or lower the signal
[19] = read-out: Vascular endothelial growth factor receptor 2 (Homo sapiens) (UniProt P35968); experiment: BSK_4H_VEGFRII: BioMAP Diversity Plus: 4H Assay for Vascular endothelial growth factor receptor 2 (VEGFR2) Biomarker Activity (AID 2283031); settings: primary human endothelial cells (HUVEC); actives raise or lower the signal
How it was run: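 Primary human umbilical vein endothelial cells (4H system), 24 h exposure; cell-surface VEGFR2 measured by ELISA. Bidirectional fitting versus DMSO; cytotoxicity checked in parallel by SRB total-protein staining.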

[20] = read-out: Monokine induced gamma interferon (MIG), CXCL9 (gene 4283); experiment: BSK_BE3C_MIG: BioMAP Diversity Plus: BE3C Assay for Monokine induced gamma interferon (MIG) Biomarker Activity (AID 2283035); settings: primary human bronchial epithelial cells; actives raise or lower the signal;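 also: MIG protein measured by ELISA in BE3C cultures after 24 h of dosing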
How it was run: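 Primary human bronchial epithelial cells treated for 24 h; MIG levels measured by ELISA, fitted bidirectionally versus DMSO. Parallel SRB total-protein staining assessed cytotoxicity.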

Measured: AC50

CCN(CC)c1ccc(C=O)cc1
inactive: [1] | [2] | [3] | [4] | [5] | [6] | [7] | [8] | [9] | [10] | [11] | [12] | [13] | [14] | [15] | [16] | [17] | [18]

O=S(=O)(O)CCC(F)(F)C(F)(F)C(F)(F)C(F)(F)F
active: [1] 30 µM
inactive: [1] | [3] | [4] | [5] | [7] | [8] | [9] | [12] | [13] | [14] | [15] | [16] | [17] | [18]

CCOC(C=C(C)CCC=C(C)C)OCC
inactive: [5] | [9] | [12] | [14] | [15] | [16] | [17]
active: [1] 29.8 µM | [2] 36 µM | [4] 31.2 µM | [6] 37.1 µM | [7] 30.2 µM | [8] 31 µM | [10] 3.97 µM | [11] 35.2 µM | [18] 20 µM

O=C=Nc1cccc2c(N=C=O)cccc12
inactive: [1] | [2] | [4] | [5] | [6] | [7] | [8] | [9] | [19] | [12] | [13] | [14] | [15] | [16] | [17] | [18]

CN(C(=O)C(F)(F)C(F)(F)C(F)(F)F)[Si](C)(C)C
inactive: [1] | [2] | [3] | [4] | [5] | [7] | [8] | [9] | [19] | [12] | [14] | [15] | [16] | [17] | [18]

CCN(CC)c1ccc2c(c1)Oc1cc(N(CC)CC)ccc1C21OC(=O)c2ccccc21
inactive: [2] | [5] | [7] | [8] | [9] | [19] | [12] | [20] | [15] | [16] | [17] | [18]
active: [1] 4.05 µM | [4] 5.74 µM | [6] 19.9 µM | [14] 1.98 µM
